The test system of one assay is CAMKK2. Also noted: species or system human, MV4-11 + K-562 + COLO205 + SK-N-BE2 + OVCAR-8. Conditions: read-out: apparent Kd; compound concentrations: 100 nM and 1000 nM (sheet 'Samples'), CATDS: 3.10077731514018E-2; n = 1.
The test system of a further assay is CLK1. Also noted: species or system human, MV4-11 + K-562 + COLO205 + SK-N-BE2 + OVCAR-8. The conditions noted are these: read-out: apparent Kd; compound concentrations: 100 nM and 1000 nM (sheet 'Samples'), CATDS: 5.1220055062038403E-2; n = 1.
In a further assay the test system is CLK4. On the set-up: species or system human, MV4-11 + K-562 + COLO205 + SK-N-BE2 + OVCAR-8. Conditions: read-out: apparent Kd; compound concentrations: 100 nM and 1000 nM (sheet 'Samples'), CATDS: 6.3001679315381406E-2; n = 1.
Another assay concerns CSNK1D. On the set-up: species or system human, MV4-11 + K-562 + COLO205 + SK-N-BE2 + OVCAR-8. The conditions noted are these: read-out: apparent Kd; compound concentrations: 100 nM and 1000 nM (sheet 'Samples'), CATDS: 3.1213203175664998E-2; n = 1.
A further assay relates to EIF2AK1. On the set-up: species or system human, MV4-11 + K-562 + COLO205 + SK-N-BE2 + OVCAR-8. Conditions: read-out: apparent Kd; compound concentrations: 100 nM and 1000 nM (sheet 'Samples'), CATDS: 3.5611911741364403E-2; n = 1.
The next assay concerns FER. Also noted: species or system human, MV4-11 + K-562 + COLO205 + SK-N-BE2 + OVCAR-8. The conditions noted are these: read-out: apparent Kd; compound concentrations: 100 nM and 1000 nM (sheet 'Samples'), CATDS: 4.34234720684002E-2; n = 1.
The test system of the next assay is GAK. Also noted: species or system human, MV4-11 + K-562 + COLO205 + SK-N-BE2 + OVCAR-8. Conditions: read-out: apparent Kd; compound concentrations: 100 nM and 1000 nM (sheet 'Samples'), CATDS: 0.16140378921040499; n = 1.
The test system of the next assay is IGF1R. On the set-up: species or system human, MV4-11 + K-562 + COLO205 + SK-N-BE2 + OVCAR-8. Conditions: read-out: apparent Kd; compound concentrations: 100 nM and 1000 nM (sheet 'Samples'), CATDS: 3.6183356665864301E-2; n = 1.
Another assay has as its system INSR. On the set-up: species or system human, MV4-11 + K-562 + COLO205 + SK-N-BE2 + OVCAR-8. Conditions: read-out: apparent Kd; compound concentrations: 100 nM and 1000 nM (sheet 'Samples'), CATDS: 4.1283599015515197E-2; n = 1.
A further assay relates to MAPK10. Also noted: species or system human, MV4-11 + K-562 + COLO205 + SK-N-BE2 + OVCAR-8. Conditions: read-out: apparent Kd; compound concentrations: 100 nM and 1000 nM (sheet 'Samples'), CATDS: 0.121038756107581; n = 1.
Another assay deals with MAPK8. On the set-up: species or system human, MV4-11 + K-562 + COLO205 + SK-N-BE2 + OVCAR-8. Conditions: read-out: apparent Kd; compound concentrations: 100 nM and 1000 nM (sheet 'Samples'), CATDS: 0.11476451358793401; n = 1.
In the next assay the test system is MAPK9. On the set-up: species or system human, MV4-11 + K-562 + COLO205 + SK-N-BE2 + OVCAR-8. The conditions noted are these: read-out: apparent Kd; compound concentrations: 100 nM and 1000 nM (sheet 'Samples'), CATDS: 6.9052364835720206E-2; n = 1.
The next assay concerns NUAK1. On the set-up: species or system human, MV4-11 + K-562 + COLO205 + SK-N-BE2 + OVCAR-8. Conditions: read-out: apparent Kd; compound concentrations: 100 nM and 1000 nM (sheet 'Samples'), CATDS: 3.4302390396245802E-2; n = 1.
A further assay relates to PRKD2. Also noted: species or system human, MV4-11 + K-562 + COLO205 + SK-N-BE2 + OVCAR-8. Conditions: read-out: apparent Kd; compound concentrations: 100 nM and 1000 nM (sheet 'Samples'), CATDS: 3.5974174305942498E-2; n = 1.
For a further assay, the system named is PRKD3. On the set-up: species or system human, MV4-11 + K-562 + COLO205 + SK-N-BE2 + OVCAR-8. Conditions: read-out: apparent Kd; compound concentrations: 100 nM and 1000 nM (sheet 'Samples'), CATDS: 3.1846341330559601E-2; n = 1.
Another assay relates to PTK2B. On the set-up: species or system human, MV4-11 + K-562 + COLO205 + SK-N-BE2 + OVCAR-8. Conditions: read-out: apparent Kd; compound concentrations: 100 nM and 1000 nM (sheet 'Samples'), CATDS: 8.6310597132222E-2; n = 1.
The next assay deals with PTK2. Also noted: species or system human, MV4-11 + K-562 + COLO205 + SK-N-BE2 + OVCAR-8. The conditions noted are these: read-out: apparent Kd; compound concentrations: 100 nM and 1000 nM (sheet 'Samples'), CATDS: 5.1603916843062203E-2; n = 1.
Another assay addresses Q6ZSR9 (human, UniProt Q6ZSR9). Also noted: species or system MV4-11 + K-562 + COLO205 + SK-N-BE2 + OVCAR-8. Conditions: read-out: apparent Kd; compound concentrations: 100 nM and 1000 nM (sheet 'Samples'), CATDS: 3.1507778196600798E-2; n = 1.
Another assay concerns RPS6KA1. Also noted: species or system human, MV4-11 + K-562 + COLO205 + SK-N-BE2 + OVCAR-8. The conditions noted are these: read-out: apparent Kd; compound concentrations: 100 nM and 1000 nM (sheet 'Samples'), CATDS: 3.19128363140119E-2; n = 1.
For another assay, the system named is TNK1. On the set-up: species or system human, MV4-11 + K-562 + COLO205 + SK-N-BE2 + OVCAR-8. Conditions: read-out: apparent Kd; compound concentrations: 100 nM and 1000 nM (sheet 'Samples'), CATDS: 0.144330390511521; n = 1.
A further assay deals with TTK. Also noted: species or system human, MV4-11 + K-562 + COLO205 + SK-N-BE2 + OVCAR-8. Conditions: read-out: apparent Kd; compound concentrations: 100 nM and 1000 nM (sheet 'Samples'), CATDS: 8.7899385258393206E-2; n = 1.
In another assay the test system is CDC42BPG. Also noted: species or system human, MV4-11 + K-562 + COLO205 + SK-N-BE2 + OVCAR-8. Conditions: read-out: apparent Kd; compound concentrations: 100 nM and 1000 nM (sheet 'Samples'), CATDS: 0.22924434609497199; n = 1.
The subject of another assay is FLT4. On the set-up: species or system human, MV4-11 + K-562 + COLO205 + SK-N-BE2 + OVCAR-8. Conditions: read-out: apparent Kd; compound concentrations: 100 nM and 1000 nM (sheet 'Samples'), CATDS: 0.57222186491760196; n = 1.
In another assay the test system is PLK1. On the set-up: species or system human, MV4-11 + K-562 + COLO205 + SK-N-BE2 + OVCAR-8. Conditions: read-out: apparent Kd; compound concentrations: 100 nM and 1000 nM (sheet 'Samples'), CATDS: 0.18184890704530299; n = 1.
The test system of another assay is RIPK2. On the set-up: species or system human, MV4-11 + K-562 + COLO205 + SK-N-BE2 + OVCAR-8. The conditions noted are these: read-out: apparent Kd; compound concentrations: 100 nM and 1000 nM (sheet 'Samples'), CATDS: 0.227728306624736; n = 1.

Chain of Q6ZSR9 (Q6ZSR9 whole entry, looked up): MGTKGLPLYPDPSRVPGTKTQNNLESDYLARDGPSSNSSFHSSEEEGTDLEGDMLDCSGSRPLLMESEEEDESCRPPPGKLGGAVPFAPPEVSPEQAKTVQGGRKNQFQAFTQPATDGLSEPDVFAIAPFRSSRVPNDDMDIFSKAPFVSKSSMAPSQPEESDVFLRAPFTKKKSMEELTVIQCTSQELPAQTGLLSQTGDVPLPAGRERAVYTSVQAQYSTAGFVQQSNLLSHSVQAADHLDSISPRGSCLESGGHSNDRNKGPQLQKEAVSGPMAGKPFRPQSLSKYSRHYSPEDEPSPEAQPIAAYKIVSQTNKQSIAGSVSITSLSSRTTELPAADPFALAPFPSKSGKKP

For `COc1cc(N2CCN(C(C)C)CC2)ccc1Nc1nc(Nc2ccc(F)cc2C(N)=O)c2cc[nH]c2n1` [GSK1220512A], the potency estimated from few doses in the assay with CAMKK2 was 2210 nM; in the assay on CLK1 it was 361 nM; with CLK4, 213 nM; with CSNK1D it was 2140 nM; in the assay with EIF2AK1 it was 1180 nM; in the assay with FER it was 587 nM. The potency estimated from few doses in the assay on GAK was 38 nM; in the assay on IGF1R, 1110 nM; in the assay with INSR it was 691 nM; in the assay with MAPK10, 59.2 nM; in the assay with MAPK8, 64.7 nM; in the assay on MAPK9 it was 172 nM. Besides, the potency estimated from few doses in the assay with NUAK1 was 1380 nM; with PRKD2, 1130 nM; in the assay on PRKD3 it was 1930 nM; in the assay on PTK2B, 108 nM; in the assay with PTK2 it was 354 nM; with Q6ZSR9, 2040 nM. Besides, the potency estimated from few doses is 1910 nM with RPS6KA1, 44.9 nM in the assay on TNK1 and 104 nM with TTK.

Take `COc1cc2nccc(Nc3ccc(OCc4ccc(NC(C)=O)cc4)cc3)c2cc1OC.Cl` [GW440135A]: the potency estimated from few doses in the assay with CDC42BPG was 1070 nM; in the assay with FLT4, 185 nM; with PLK1, 2130 nM; with RIPK2 it was 1090 nM.
